Structures are written as SMILES. Unmarked numbers belong to inactive results.

These results are taken from the supplement of paper PMC13380429.

This test relates to Vero E6 infected with SARS-CoV-2. In words: inhibition of SARS-CoV-2 cytopathic effect; higher = more antiviral protection, active = above 15. As to conditions: 833.33 nM; 48 h. (Cytopathic effects are the visible damage that an infection or toxin causes in cultured cells.)
Turning to `O=C(O)Cc1ccc(OCCNC[C@H](O)c2ccccc2)cc1`, the “inhibition of SARS-CoV-2 cytopathic effect” value (shortened to “inhibition”) is -0.56%.

For `C[N+]1(C)CCCC(OC(=O)C(O)(c2ccccc2)c2ccccc2)C1` (stereo not given) [mepenzolate], the “inhibition” value was 0.26%.

Turning to `O=P(O)(O)C(O)(Cc1cnc2ccccn12)P(=O)(O)O` [minodronic-acid], the “inhibition” value is 2.46%.

Take `COc1ccc2cccc(N3CCN(CCNC(=O)c4ccc(F)cc4)CC3)c2c1`: the “inhibition” value was 0.7%.

In the case of `CO/N=C(\C(=O)N[C@@H]1C(=O)N2C(C(=O)OCOC(=O)C(C)(C)C)=C(/C=C\c3scnc3C)CS[C@H]12)c1csc(N)n1` [cefditoren-pivoxil], the “inhibition” value is -1.49%.

On to `Cc1ccc(-c2csc3ncnc(SCCC(=O)O)c23)cc1`, for which the “inhibition” value is 1.22%.

For the compound `Cn1c2c(c3ccccc31)CCNCC2`, the “inhibition” value was 0.96%.

Regarding `CCOC(=O)c1ccc(C#Cc2ccc3c(c2)C(C)(C)CCS3)nc1` [tazarotene], the “inhibition” value is 3.69%.

As to `C[C@H](CCC(=O)O)[C@H]1CC[C@H]2[C@@H]3[C@@H](O)C[C@@H]4C[C@H](O)CC[C@]4(C)[C@H]3CC[C@]12C` [ursodiol], the “inhibition” value was 1.38%.

Consider `Nc1nc(OCC2CCCCC2)c2nc[nH]c2n1`, for which the “inhibition” value is 1.35%.

Regarding `CNC1CC(c2ccc(Cl)c(Cl)c2)c2ccccc21` (stereo not given) [indatraline], the “inhibition” value was -3.42%.

As for `CCCN(CCC)CCc1cccc2c1CC(=O)N2` [ropinirole], the “inhibition” value is 2.2%.

For the compound `OC(CCN1CCCCC1)(c1ccccc1)C1CC2C=CC1C2` (stereo not given) [biperiden], the “inhibition” value was -2.88%.

On to `O=C([O-])c1ccccn1.O=C([O-])c1ccccn1.O=C([O-])c1ccccn1.[Cr+3]` [chromium-picolinate], for which the “inhibition” value is -3.86%.

Turning to `CN1[C@@H]2C[C@@H](O)C[C@H]1[C@@H]1O[C@@H]12` [scopine], the “inhibition” value is 1.5%.

As for `O=c1nc2ccccc2c2n1CC(CN1CCN(c3ccccc3)CC1)N2` (stereo not given), the “inhibition” value was 4.08%.

Regarding `CC(C)NCC(O)COc1cccc2[nH]ccc12` (stereo not given) [pindolol], the “inhibition” value is -0.725%.

On to `O=C(O)Cc1ccc(CCNS(=O)(=O)c2ccc(Cl)cc2)cc1` [daltroban], for which the “inhibition” value was -0.76%.

On to `NC[C@H]1O[C@H](O[C@H]2[C@H](O[C@@H]3O[C@H](CO)[C@@H](O)[C@H]3O)[C@@H](O)[C@H](N)C[C@@H]2N)[C@H](N)[C@@H](O)[C@@H]1O` [ribostamycin-sulfate], for which the “inhibition” value is -1.25%.

Consider `CC12CCC(C(=O)N(CCCCN3CCN(c4ccccn4)CC3)C1=O)C2(C)C` (stereo not given) [piricapiron], for which the “inhibition” value is 0.95%.

Turning to `COc1cccc(C=NCCN=Cc2cccc(OC)c2[O-])c1[O-].[Cl-].[Mn+3]`, the “inhibition” value was 1.11%.

Turning to `CC(=O)Nc1nnc(S(N)(=O)=O)s1` [acetazolamide], the “inhibition” value is -2.21%.

On to `CC(=O)Nc1ccc(CC(=O)O)cc1` [actarit], for which the “inhibition” value was -0.15%.

With `Fc1ccc(C(OCCN2CCN(CCCc3ccccc3)CC2)c2ccc(F)cc2)cc1` [vanoxerine], the “inhibition” value is -3.95%.

As to `Cc1cccc(Cc2c[nH]cn2)c1C` [detomidine], the “inhibition” value is -2.3%.

With `O=C(NS(=O)(=O)c1ccc(Br)s1)c1ccc(Cl)cc1Cl` [tasisulam], the “inhibition” value was -0.93%.

For the compound `Oc1ccc2c3c1O[C@H]1[C@@H](O)CC[C@@]4(O)[C@@H](C2)N(CC2CCC2)CC[C@]314` [nalbuphine], the “inhibition” value is 0.68%.

Take `CN1C(C)(C)CCCC1(C)C` [pempidine]: the “inhibition” value is -1.68%.

On to `O=C(O)c1cc(=O)c2c(OCC(O)COc3cccc4oc(C(=O)O)cc(=O)c34)cccc2o1` [cromoglicic-acid], for which the “inhibition” value is 0.49%.

Consider `O=C(O)[C@H]1CC[C@H](c2cc3cccnc3c(-c3cccc(F)c3)n2)CC1`, for which the “inhibition” value is 0.23%.

Consider `C=CCNc1ncnc2ccc(Br)cc12`, for which the “inhibition” value is 0.12%.

For the compound `CCN(CC)CCOCCOC(=O)C(CC)(CC)c1ccccc1` [oxelaidin], the “inhibition” value is -0.56%.

Regarding `CCOc1ccc(-c2ccc(Cn3c(CC(C)(C)C(=O)O)c(SC(C)(C)C)c4cc(OCc5ccc(C)cn5)ccc43)cc2)cn1`, the “inhibition” value was -0.16%.

On to `COc1ccccc1Oc1c(NS(=O)(=O)c2ccc(C)cn2)nc(-c2ccncc2)nc1OC`, for which the “inhibition” value was 2.9%.

For the compound `Cc1cc(NC(=O)C(c2ccccc2)N2CCCc3ccccc32)no1` (stereo not given), the “inhibition” value was 0.35%.

Regarding `C=C1/C(=C\C=C2/CCC[C@]3(C)[C@@H]([C@H](C)/C=C/C=C/C(O)(CC)CC)CC[C@@H]23)C[C@@H](O)C[C@@H]1O` [seocalcitol], the “inhibition” value is 1.95%.

For the compound `COc1cccc(-n2nc(C(=O)O)cc2-c2ccc(C3CCCCC3)c(Cl)c2)c1`, the “inhibition” value was 1.95%.

As to `COc1ccc(CNC(=O)c2sc3nc(C)cc(C)c3c2N)cc1`, the “inhibition” value is 2.96%.

As to `CNc1cc2c(Nc3cccc(Br)c3)ncnc2cn1`, the “inhibition” value is -4.84%.

In the case of `CCCNC(=O)NS(=O)(=O)c1ccc(Cl)cc1` [chlorpropamide], the “inhibition” value is -0.4%.
